Structures are written as SMILES. Unmarked numbers belong to inactive results. Inconclusive results are not listed. The source made the active and inactive calls. Unless noted, calls come from the whole dose curve; as a rule, active = well fitted curve in the direction sought with a large enough effect in the repeat runs; inconclusive = weak or mixed curves; inactive = no such curve, though single readings can be large; an effect the other way counts as inactive or inconclusive.

Assay [1] in a line: qHTS assay for small molecule agonists of the p53 signaling pathway (AID 651631; calls by dose curve; note: nearly all actives have a fitted effect of over 15% in size). In a few lines: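 HCT-116 p53RE-bla reporter line, 16 h compound treatment at 37 °C, then fluorescence after 2 h with B/G FRET substrate.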
A short description of assay [2]: qHTS assay for small molecule agonists of the p53 signaling pathway - cell viability (AID 651633; calls by dose curve;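 note: p53RE-bla HCT reporter cells with a stable beta-lactamase p53 reporter; series mostly up to about 83 µM; nearly all actives have a fitted effect of over 30% in size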). The procedure, abridged: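 p53RE-bla cells were treated with compound for 16 hours at 37 C. Cytotoxicity was then measured as CellTiter-Glo luminescence after 30 min at room temperature.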
On the technique in general: In qHTS, concentration-response curves come from the screen itself.

The nature of assay [3]: qHTS assay for small molecules that induce genotoxicity in human embryonic kidney cells expressing luciferase-tagged ATAD5 - cell viability (AID 651634; calls by dose curve; note: nearly all actives have a fitted effect of over 25% in size). The procedure, abridged: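 Fluorescence from CellTiter-Fluor, reporting protease activity within live cells, served as the viability read-out. HEK293T cells carrying luciferase-tagged ATAD5 had been treated with compound for 15.5 hr at 37C.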

Assay [4] can be described thus: qHTS assay for small molecule disruptors of the mitochondrial membrane potential (AID 720635). Note: potency is the fitted concentration of half-maximal effect. In a few lines: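 HepG2 cells exposed to compound 1 hr at 37C, then Mito-MPS dye 30 min. Ratio read of aggregate (540/590 nm) versus monomer (490/535 nm) fluorescence.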
Assay [5] in a line: qHTS assay to test for compound auto fluorescence at 590 nm (red) in HepG2 cells (AID 720674). The procedure, abridged: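 HepG2 cells, 2,000 per well in MEM with 10% FBS, attached overnight at 37 C, then got 23 nL compound or DMSO. After 1 hr at 37 C, 5% CO2, red fluorescence was read at 540/590 nm against Rose Bengal sodium as reference.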
A short description of assay [6]: qHTS assay to test for compound auto fluorescence at 535 nm (green) in HepG2 cells (AID 720675).
The nature of assay [7]: qHTS assay to test for compound auto fluorescence at 460 nm (blue) in HEK293 cells (AID 720678). In a few lines: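 HEK293, 2,000 cells/well, 10% dialyzed FBS; attach 4-5 hr 37C; pin compound or DMSO; o/n 37C/5% CO2; fluorescence 405/460 nm; triamterene-equivalent units.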
The nature of assay [8]: qHTS assay to test for compound auto fluorescence at 590 nm (red) in HEK293 cells (AID 720679). The procedure, abridged:
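Intensity at 540nm excitation and 590nm emission is reported as Rose Bengal sodium-equivalent autofluorescence. Measurements followed overnight exposure (37C, 5% CO2) of HEK293 cells, 2,000 per well, to 23 nL compound.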

The nature of assay [9]: qHTS assay to test for compound auto fluorescence at 535 nm (green) in HEK293 cells (AID 720680).
The nature of assay [10]: qHTS assay to test for compound auto fluorescence at 460 nm (blue) in HEK293 cell free culture (AID 720681). In a few lines: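 Compounds were added to cell-free DMEM with 10% FBS and fluorescence read directly. The blue channel used 405 nm excitation and 460 nm emission, with triamterene as the reference fluorophore.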
Assay [11] can be described thus: qHTS assay to test for compound auto fluorescence at 535 nm (green) in HEK293 cell free culture (AID 720682). The procedure, abridged:
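Steps: dispense DMEM/10% FBS into empty wells; pin in compound or DMSO; measure fluorescence at 485/535 nm. Values are fluorescein equivalents.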

A short description of assay [12]: qHTS assay to test for compound auto fluorescence at 590 nm (red) in HEK293 cell free culture (AID 720683). In a few lines:
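Cell-free wells of DMEM with 10% FBS received compound, and intrinsic fluorescence was read at excitation/emission 540/590 nm. Values expressed as equivalence to Rose Bengal sodium.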

Assay [13] in a line: qHTS assay to test for compound auto fluorescence at 590 nm (red) in HepG2 cell free culture (AID 720684). The procedure, abridged:
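Compound was pinned into wells holding MEM with 10% FBS and no cells, and red fluorescence was read at Ex/Em 540/590 nm. Signal is expressed as auto fluorescence equivalency relative to Rose Bengal sodium.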

Assay [14] is described as follows: qHTS assay to test for compound auto fluorescence at 460 nm (blue) in HepG2 cell free culture (AID 720685). The procedure, abridged: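 Compound (23 nL) or DMSO pinned into cell-free MEM with 10% FBS; blue fluorescence read at 405/460 nm excitation/emission, expressed as auto-fluorescence equivalency to triamterene.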
Assay [15] in a line: qHTS assay to test for compound auto fluorescence at 535 nm (green) in HepG2 cell free culture (AID 720686).
Assay [16] in a line: qHTS assay to test for compound auto fluorescence at 460 nm (blue) in HepG2 cells (AID 720687). The procedure, abridged:
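HepG2 cells in MEM with 10% FBS, attached overnight at 37 C, were exposed to compound or DMSO for 1 hr at 37 C, 5% CO2. Blue fluorescence was read at 405/460 nm, with triamterene as reference fluorophore.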

Assay [17] concerns the target Glucocorticoid receptor (Homo sapiens) (UniProt P04150). Briefly: qHTS assay to identify small molecule agonists of the glucocorticoid receptor (GR) signaling pathway (AID 720691; active = well fitted activation curve with a large enough effect in the signal ratio in the repeat runs, not every such curve was filed as active; the % refers to the signal ratio). The procedure, abridged: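 Fluorescence intensity from LiveBLAzer B/G FRET substrate (2 h, room temperature) reports beta-lactamase expression driven by the glucocorticoid response element in GR-bla HeLa cells after 18 h compound exposure at 37 C.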

The target is the same in assay [18]. Kind of assay: qHTS assay to identify small molecule antagonists of the glucocorticoid receptor (GR) signaling pathway (AID 720692; active = well fitted inhibition curve with a large enough effect in the signal ratio in the repeat runs, not every such curve was filed as active; the % refers to the signal ratio). The procedure, abridged: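 HeLa GR-bla cells; cmpd + dex 5 nM final, 18 h 37 C; LiveBLAzer B/G FRET substrate 2 h RT; fluorescence intensity read. Antagonist mode, qHTS.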
Assay [19] is described as follows: qHTS assay for small molecule disruptors of the mitochondrial membrane potential - cell viability (AID 720634; calls by dose curve;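 note: human HepG2 liver cancer cells; series mostly up to about 83 µM; nearly all actives have a fitted effect of over 20% in size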). In a few lines:
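Cells: HepG2, 2,000/well, attached overnight. Compound 1 hr, 37 C/5% CO2. +m-MPI dye, +CellTiter-Glo 30 min RT. Readout: luminescence (ATP).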

A short description of assay [20]: qHTS assay for small molecules that induce genotoxicity in human embryonic kidney cells expressing luciferase-tagged ATAD5 (AID 651632). Note: nearly all actives have a fitted effect of over 15% in size. In a few lines:
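ATAD5-luc HEK293T, 2,000 cells/well; cpd or DMSO pin-transferred; 16 hr, 37C/5% CO2; Amplite 30 min RT; luminescence.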
% is set by controls: 0 for no effect and ±100 for the full control effect.

Glucocorticoid receptor (Homo sapiens), sequence (P04150 whole entry, looked up): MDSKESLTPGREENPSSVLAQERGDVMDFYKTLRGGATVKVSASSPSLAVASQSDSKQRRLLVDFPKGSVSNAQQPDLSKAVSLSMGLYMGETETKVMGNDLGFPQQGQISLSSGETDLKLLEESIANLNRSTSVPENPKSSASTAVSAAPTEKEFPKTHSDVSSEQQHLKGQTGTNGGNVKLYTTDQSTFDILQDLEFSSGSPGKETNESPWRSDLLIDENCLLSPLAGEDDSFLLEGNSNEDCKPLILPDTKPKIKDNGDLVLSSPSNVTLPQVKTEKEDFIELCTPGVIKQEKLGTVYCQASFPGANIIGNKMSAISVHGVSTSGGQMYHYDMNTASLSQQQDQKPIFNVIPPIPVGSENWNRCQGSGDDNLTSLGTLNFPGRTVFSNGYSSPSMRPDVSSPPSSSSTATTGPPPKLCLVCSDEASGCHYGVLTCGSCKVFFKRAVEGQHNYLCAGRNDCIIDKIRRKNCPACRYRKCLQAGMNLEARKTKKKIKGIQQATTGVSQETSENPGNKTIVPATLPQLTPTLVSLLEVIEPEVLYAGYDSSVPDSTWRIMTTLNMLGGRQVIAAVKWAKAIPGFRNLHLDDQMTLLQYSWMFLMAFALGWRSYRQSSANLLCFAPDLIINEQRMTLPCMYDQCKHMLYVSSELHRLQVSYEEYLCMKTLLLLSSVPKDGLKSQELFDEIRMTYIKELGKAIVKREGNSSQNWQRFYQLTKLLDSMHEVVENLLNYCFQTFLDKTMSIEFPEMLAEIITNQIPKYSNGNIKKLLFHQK

For `OC12N=C(c3ccccc3)SC1Cc1cc(Cl)ccc12` (configuration not stated), the Potency result in assay [1], in [2], in [3], in [5], in assay [6] and in [7] was “inactive” throughout. The Potency entry in assay [8], in assay [9], in [10], in assay [11], in [12] and in [13] was “inactive” in each case. Moreover, the Potency entry in [14], in assay [15] and in assay [16] was “inactive” each time. The Potency in [4] was 17.2 µM (active).

For `CN1CCCCC1CCN1c2ccccc2Sc2ccc(S(C)=O)cc21` (configuration not stated), the Potency result in assay [1], in assay [2], in assay [3], in assay [5], in assay [6] and in assay [7] was “inactive” in each case. For the same molecule, the Potency entry in assay [8], in [9], in assay [10], in assay [11], in [12] and in assay [13] was “inactive” throughout. Also, the Potency entry in assay [14], in assay [15], in assay [16], in assay [17] and in assay [18] was “inactive” throughout.

As to `CC(CO)Oc1ccccc1` (configuration not stated), the Potency result in [1], in assay [2], in [3], in assay [19], in assay [5] and in assay [6] was “inactive” throughout. In addition, the Potency result in assay [7], in [8], in assay [9], in assay [10], in assay [11] and in assay [12] was “inactive” in each case. In addition, the Potency result in assay [13], in assay [14], in assay [15], in assay [16], in [17] and in assay [18] was “inactive” in each case.

Take `O=C(O)c1ccc2cc(C(=O)O)ccc2c1`: the Potency result in assay [20], in [2], in assay [3], in assay [19], in [4] and in assay [5] was “inactive” in each case. Besides, the Potency entry in [6], in assay [7], in assay [8], in assay [9], in assay [10] and in [11] was “inactive” each time. Besides, the Potency result in assay [12], in assay [13], in assay [14], in assay [15], in assay [16] and in [17] was “inactive” in each case. Moreover, the Potency entry in [18] was “inactive”.

For `CCCCC(CC)COC(=O)CCCCC(=O)OCc1ccccc1` (configuration not stated), the Potency result in assay [1], in assay [2], in assay [3], in [19], in assay [5] and in assay [6] was “inactive” throughout. The Potency entry in [7], in assay [8], in assay [9], in assay [10], in assay [11] and in assay [12] was “inactive” throughout. Also, the Potency result in assay [13], in [14], in [15], in assay [16], in assay [17] and in assay [18] was “inactive” each time.

For the molecule `CC(CCc1ccccc1)NCC(O)c1ccc(O)c(C(N)=O)c1` (configuration not stated), the Potency entry in [20], in assay [2], in assay [3], in [19], in [4] and in assay [5] was “inactive” in each case. For the same molecule, the Potency result in assay [6], in assay [7], in assay [8], in assay [9], in assay [10] and in assay [11] was “inactive” each time. Moreover, the Potency result in [12], in assay [13], in assay [14], in assay [15], in [16] and in assay [17] was “inactive” each time.

Take `CCCCC(CC)CN1CN(CC(CC)CCCC)CC(C)(N)C1` (configuration not stated): the Potency entry in assay [20], in assay [2], in assay [3], in assay [19] and in assay [4] was “inactive” in each case. In addition, in [5], the fluorescence, relative to Rose Bengal was 0.775% [at 18.6 µM]. The fluorescence, % of fluorescein control in assay [6] is 0.0031% [at 18.6 µM]; in assay [15] it was -0.051% [at 18.6 µM]. For the same molecule, the fluorescence, % of triamterene in assay [7] is -0.206% [at 18.6 µM]. The fluorescence, % of fluorescent control was -0.0426% [at 18.6 µM] in assay [8], -0.0323% [at 18.6 µM] in assay [10], -0.232% [at 18.6 µM] in [12] and -0.0067% [at 18.6 µM] in [16]. Further, the fluorescence, % of fluorescein in [9] was -0.025% [at 18.6 µM]. Also, the activity change in [11] is 0.0339% [at 18.6 µM, active compounds read high]. In addition, the fluorescence, % of Rose Bengal in assay [13] is 0.0615% [at 18.6 µM].

These data come from PubChem BioAssay (Tox21).
